# Source: PubChem BioAssay AID1321 (The Scripps Research Institute Molecular Screening Center, 2008)
# Screen size: about 220,000 compounds; about 2,600 (1.2%) were called active. Shown is part of a subset that was picked to be rich in actives. Unmarked numbers belong to inactive results.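 The calls were made as follows: active = activation above the mean of all tested compounds plus 3 SD, set per screening run (cut at about 8.8% in these data); inactive = the rest.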
# Target: Wee1-like protein kinase (Homo sapiens) (UniProt P30291)
# Test: compounds stabilizing Wee1-luciferase fusion – cell-based, HeLa, Wee1K328M-luciferase, luminescence, primary screen (AID 1321);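 also: cells exposed to compound for 20 h before luminescence read; 0% = DMSO alone and 100% = MG132 at 30 µM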
# Conditions: HeLa Luc-Wee1K328M stability, at 5 µM, active compounds read high, 100% = proteasome inhibitor MG132 effect
row,Compound,reporter increase
1,CC(=O)Nc1nc(C)c(-c2csc(Nc3ccc(S(N)(=O)=O)cc3)n2)s1,-1.97%
2,C=CCn1c(-c2sc(-c3ccccc3)nc2C)n[nH]c1=S,-4.5%
3,O=[N+]([O-])C(=c1ccc2c(c1)N1C3=C(CCCC3)CC3CCCCC31N=2)[N+](=O)[O-] (stereo unspecified),-2.36%
4,Oc1ccccc1/C=N/n1c(-c2cccs2)n[nH]c1=S,-3.64%
5,O=C(COC(=O)c1ccc(F)cc1F)Nc1ncccn1,0.53%
6,Cc1cccc(NC(=O)/C=C/c2ccc3c(c2)OCO3)n1,9.34% (active)
7,COc1ccc(/C=N/NC(=O)CNC(=O)c2ccc(S(=O)(=O)N3CCCC3)cc2)c(OC)c1,0.74%
8,CC1(C)CC(CNCCC(c2ccc(F)cc2)c2ccco2)CCO1 (stereo unspecified),-2.08%
9,O=C(NC(=O)c1ccccc1N1CCCCC1)Nc1ccc(Br)cc1,-1.56%
10,CC(C)CCNC(=O)C1CCC(CNc2c(N3CCC(C)CC3)c(=O)c2=O)CC1 (stereo unspecified),-0.83%
11,C/C=C/c1ccc(OCCOc2ccc(C=O)cc2OC)c(OC)c1,0.41%
12,CC(C)(C)NC(=O)CN(C(=O)c1ccc(Cl)nc1)c1cccc2ccccc12,-1.92%
13,COCCCNC(=O)C1CCN(c2ccc(N3CCOCC3)nn2)CC1,-2.62%
14,O=c1c(/C=N/O)coc2ccc(Cl)cc12,13.3% (active)
15,c1ccc(Nc2nc(-c3ccncc3)cs2)nc1,11.1% (active)
16,CCOc1ccc(OCC)c(NC(=O)C2CCN(S(=O)(=O)c3c(C)noc3C)CC2)c1,11.6% (active)
17,O=C(N/N=C/c1ccc([N+](=O)[O-])cc1)C(=O)N1CCCC1,9.76% (active)
18,Cc1ccc(CN(C)CC(=O)Nc2cccc([N+](=O)[O-])c2)o1,8.93% (active)
19,O=C(Nc1nc2ccc(S(=O)(=O)N3CCCC3)cc2s1)C1CCCO1 (stereo unspecified),-1.26%
20,CCNc1nc(Oc2ccc(C(=O)OC)cc2)nc(N2CCOCC2)n1,1.78%
21,COCCCNC(=S)NC(=O)c1ccccc1,1.37%
22,CCCSc1ncccc1C(=O)O,5.65%
23,O=C(NCCCN1CCCCCC1)c1ccc(N2CCCC2=O)cc1,2.16%
24,Cc1cc(C(=O)NNC(=S)Nc2ccccc2C)cs1,10.1% (active)
25,CNC(=S)NNC(=O)c1oc2nc(-c3ccccc3)cc(-c3ccco3)c2c1N,-0.32%
26,CC(C)COC(=O)n1c(=O)oc2ccc(S(=O)(=O)N3CCCCC3)cc21,-1.87%

row,Compound,reporter increase
1,COc1ccc(Nc2ncc(C(=O)N3CCN(c4ccccc4OC)CC3)c3ccccc23)cc1,8.82% (active)
2,Nc1nc(O)c(CC(=O)O)s1,-1.29%
3,CS(=O)(=O)c1ccc2nnn(OCC(=O)Nc3cccc(C#N)c3)c2c1,0.86%
4,COc1ccc(Cl)cc1CSc1ncn[nH]1,-0.89%
5,CC(C)NS(=O)(=O)c1ccc(NC(=O)C2CCCCC2)cc1,-3.05%
6,C=CCn1c(-c2ccc3[nH]c(C)c(C)c3c2)n[nH]c1=S,-4.16%
7,O=C1N=C(N2CCc3ccccc3C2)S/C1=C\c1ccc(O)cc1,-2.98%
8,O=C(Nc1ccccc1)Nc1nc2ccccc2s1,12.1% (active)
9,Cc1ccc2c(Cl)c(C(=O)NCCCn3ccnc3)sc2c1,18.1% (active)
10,CCCC(=O)N(CCc1ccccc1)Cc1nc2ccccc2c(=O)[nH]1,-2.77%
11,Cc1cccc(C2C3=C(CCCC3=O)N=C3c4ccccc4C(=O)C32)c1 (stereo unspecified),2.45%
12,CC1CCC(NC(=O)c2ccc(N3CCCC3=O)cc2)CC1 (stereo unspecified),0.06%
13,Cc1cc(C)c2c(n1)sc1c(=O)n(-c3ccccc3)c(=O)[nH]c12,17.8% (active)
14,O=C(CC1CCCCC1)NCc1ccc(F)cc1,8.97% (active)
15,O=C(COC(=O)c1ccc(S(=O)(=O)Nc2ccccc2)cc1)NCC1CCCO1 (stereo unspecified),-1.62%
16,COCCOC(=O)c1c(C)oc2cc(Br)c(OCC(N)=O)cc12,10.5% (active)
17,O=C(Nc1ccccc1)N1CCN(Cc2ccccc2)CC1,4.02%
18,Cc1ccc2nc(C)c3c(c2c1)N(c1ccccc1)CC3,2.22%
19,CSc1nc2ccc(NC(=O)c3c(F)cccc3F)cc2s1,4.29%
20,O=C(CNCc1cccs1)Nc1cc(S(=O)(=O)N2CCCC2)ccc1Cl,8.84% (active)
21,O=S(=O)(Nc1ncccn1)c1ccc(NS(=O)(=O)c2cccc(Cl)c2Cl)cc1,9.1% (active)
22,CCn1c(C(C)C)n[nH]c1=S,18.6% (active)
23,O=C(COC(=O)c1ccc[nH]c1=O)Nc1ccc2c(c1)OC(F)(F)O2,7.03%
24,O=C(O)Cc1sc(-c2ccc(C(=O)O)cc2)nc1-c1ccccc1,2%
25,O=C(N/N=C/c1ccc(OCc2ccccc2)cc1)c1ccc(O)cc1,-1.31%
26,COc1ccc(-n2ncc3c(N4CCCc5ccccc54)ncnc32)cc1,3.61%

row,Compound,reporter increase
1,O=[N+]([O-])c1cccc2ncccc12,-1.36%
2,O=C(Nc1cccc2ncccc12)c1ccc(-c2ccc(Cl)cc2Cl)o1,7.64%
3,CN(CC(=O)Nc1cccc(F)c1)CC(=O)Nc1cccc([N+](=O)[O-])c1,3.36%
4,O=C(NNc1ccccn1)c1ccc(Cl)nc1,-1.7%
5,COC(=O)C1=C(N)Oc2cc(C)[nH]c(=O)c2C1c1ccc(Cl)cc1 (stereo unspecified),-0.92%
6,Cc1ccc(/C=N/NC(=S)Nc2cccc(S(=O)(=O)N(C)C)c2)o1,9.21% (active)
7,COc1cc2[nH]c(=S)n(Cc3ccc(C)o3)c(=O)c2cc1OC,3.12%
8,CCOc1ccccc1C(=O)NCc1ccco1,-0.54%
9,Cc1nc2sc3c(c2c(=O)n1NC(=O)CCl)CCCC3,1.1%
10,C/C(CC(=O)NC(C)c1ccccc1)=N\NC(N)=S (stereo unspecified),-1.77%
11,Cc1ccc(-c2c[n+](=O)c3c(n2[O-])CCC3)cc1,-1.07%
12,Fc1ccc(COc2cccc(-c3n[nH]c(=S)o3)c2)cc1,-0.05%
13,CCOc1ccccc1C1C(C(=O)OC)=CN(C)C=C1C(=O)OC,-2.5%
14,COC(=O)c1ccccc1NS(=O)(=O)c1ccc2[nH]c(=O)[nH]c2c1,-1.86%
15,COc1ccc(NC(=S)NCCNC(C)=O)cc1,0.16%
16,CCn1nc(C(=O)OCC(=O)N2c3ccccc3CC2C)c2ccccc2c1=O (stereo unspecified),-0.36%
17,CNC(=O)c1csc(Cc2c(Cl)sc3ccc(Cl)cc23)n1,0.14%
18,CC(C)=NN1C(=O)c2ccccc2NC1(C)C,2.65%
19,CN(CCN1CCOCC1)Cc1nc(-c2ccc3c(c2)OCO3)no1,1.41%
20,Cc1ccc(S(=O)(=O)/N=C(/Nc2ccc3[nH]c(=O)[nH]c3c2)c2ccccc2)cc1,-1.22%
21,COc1ccc(-c2[nH]ncc2CN(C)Cc2cc(C)[nH]n2)c(F)c1,-2.83%
22,CS(=O)(=O)c1sc(C(=O)NC(=S)Nc2ccc(OC(F)(F)F)cc2)c2c1C=CCC2,3.21%
23,COc1ccc(NC(=O)C2=C(C)NC(=O)NC2c2ccccc2[N+](=O)[O-])cc1 (stereo unspecified),0.32%
24,COc1ccc(C(=O)NCC(=O)N/N=C/c2ccc([N+](=O)[O-])o2)cc1OC,-1.47%
25,CCCCCCCCCCCCN1C(=O)CSC1c1cccnc1 (stereo unspecified),-0.61%
26,Cc1ccc(Cc2cnc(NC(=O)/C(C#N)=C/c3ccc(-c4cccc([N+](=O)[O-])c4)o3)s2)cc1,-0.97%

row,Compound,reporter increase
1,Fc1ccc(Nc2nnns2)cc1,-1.03%
2,Cc1ccc(S(=O)(=O)/N=C(/NC(=S)Nc2c(C)n(C)n(-c3ccccc3)c2=O)c2ccccc2)cc1,-0.69%
3,N#C/C(=C/c1ccc(-c2ccccc2[N+](=O)[O-])o1)C(=O)NCCN1CCCCC1,-2.23%
4,CS/C(=C\C(=O)c1ccco1)Nc1ccccc1Cl,6.17%
5,CCCC(=O)Nc1nc2ccc(NC(=O)c3cccnc3)cc2s1,3.09%
6,O=C(Nc1ccc2c(c1)OCCO2)c1ccoc1,2.96%
7,COc1ccccc1-n1c(-c2cc(-c3ccco3)[nH]n2)n[nH]c1=S,2.11%
8,O=C(NC(=S)Nc1cccc2c(O)cccc12)c1cccc(Br)c1,-1.09%
9,CC(C)(C)c1cc(P(=O)(c2ccccc2)c2ccccc2)ccc1O,0.95%
10,COc1ccccc1N1CCN(c2ccc([N+](=O)[O-])nc2)CC1,12.9% (active)
11,Cc1nnc(CN(C)Cc2cn[nH]c2-c2ccc(-c3ccccc3)cc2)o1,10.8% (active)
12,Cc1cccc(N(C)C(=O)c2cc3c(=O)[nH]c4ccc(C)cc4c3s2)c1,0.97%
13,O=C(Nc1ccc(S(=O)(=O)Nc2nccs2)cc1)c1cccc(S(=O)(=O)N2CCOCC2)c1,-2.58%
14,OCCC1CN(Cc2ccc(Oc3ncccn3)cc2)CCN1CCc1ccccc1 (stereo unspecified),-0.52%
15,Cc1ccc(NC(=S)N2CCCC(c3ccccc3)=N2)cc1,-4.54%
16,COc1ccc(NC(=O)c2cn(-c3ccccc3)nc2SC)cc1,-2.29%
17,CCOC(=O)c1sc2nc(SC)nc(-c3ccccc3)c2c1N,0.82%
18,Cc1ccc(-c2nc(SCC(=O)Nc3ccccc3OC(F)F)c3c(C)c(C(=O)O)sc3n2)cc1,-1.68%
19,Cc1ccccc1Nc1nc(N)nc(CSc2ccccc2)n1,5.12%
20,COc1ccc(-n2ncc3c(N4CCc5ccccc54)ncnc32)cc1,8.86% (active)
21,Cc1cc(C(=O)CSc2nc(N)cc(=O)[nH]2)c(C)n1Cc1ccco1,2.39%
22,Cc1cc(NC(=O)OC(C)C)ccc1-c1ccc(NC(=O)OC(C)C)cc1C,0.84%
23,O=C(N/N=C/c1ccco1)c1ccc(C(=O)N/N=C/c2ccco2)o1,-0.09%
